# TEAD-YAP inh: TEAD-YAP interaction inhibition; HEK-TIYL cells, TEAD-Gal4/YAP UAS-luciferase luminescence; inhibition, % at 9.12 µM; actives 1.4% (n = 640,000); in the data active means inhibition above about 32%;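 further: 0% = median of test compound wells and 100% = reference inhibitor wells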
# GPR151 ag: activates the human receptor GPR151 | AID 1508602 | activation, % at 11.2 µM | actives 1% (n = 650,000) | PathHunter beta-arrestin GPR151 cells, luminescence | Q8TDV0; in the data active means activation above about 4.9%;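 further: 0% = median of compound wells and 100% = cells with positive control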
# Target sequence (Q8TDV0 whole entry, looked up): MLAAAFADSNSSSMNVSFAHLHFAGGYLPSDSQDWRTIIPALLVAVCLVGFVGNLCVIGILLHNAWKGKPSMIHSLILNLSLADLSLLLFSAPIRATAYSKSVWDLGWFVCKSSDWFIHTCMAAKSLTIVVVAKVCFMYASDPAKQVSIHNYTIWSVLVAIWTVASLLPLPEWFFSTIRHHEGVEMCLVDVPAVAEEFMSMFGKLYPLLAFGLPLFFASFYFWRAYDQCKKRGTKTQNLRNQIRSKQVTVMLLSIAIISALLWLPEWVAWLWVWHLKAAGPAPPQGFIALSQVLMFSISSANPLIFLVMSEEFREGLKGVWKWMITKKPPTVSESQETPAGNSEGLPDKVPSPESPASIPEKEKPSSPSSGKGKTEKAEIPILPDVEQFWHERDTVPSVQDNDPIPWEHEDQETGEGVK
# FBW7 activator: activators of human E3 ligase FBW7. AID 1259310. Q969H0. actives 0.13% (n = 650,000). AlphaScreen FBW7–phospho-cyclin E peptide binding, activator screen. normalized activity (activation), % at 26.1 µM; in the data active means normalized activity above about 1.9%;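 further: purified mutant Fbw7 with reduced substrate affinity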
# MITF primary: blocks human microphthalmia-associated transcription factor | inhibition, % at 2.6 µM | AlphaScreen MITF homodimerization, bead proximity signal | actives 0.91% (n = 650,000); in the data active means inhibition above about 50%;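 further: 0% = vehicle wells with protein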
# MITF inh conf: confirmation of human MITF inhibitors; inhibition, % at 2.6 µM; shares compounds with MITF primary; actives 16% (n = 4,700); AlphaScreen MITF homodimerization, biotin/His-MITF beads;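 active means inhibition above a cutoff derived from the DMSO control wells, cut at about 28% in these data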;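 further: 0% = MITF dimer wells with DMSO only; inhibitors lower the bead chemiluminescence by keeping MITF from dimerizing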
# AS interf DR: AlphaScreen optical interference, dose response counter-screen | IC50, µM | AlphaScreen optical interference counterscreen, cell-free | shares compounds with MITF primary | actives 6% (n = 480); call rule not given here
# AS interf ctr: counter-screen: compounds optically interfering with AlphaScreen; shares compounds with MITF primary; LysRS AlphaScreen counterscreen, signal interference, triplicate; inhibition, % at 2.6 µM; actives 7.6% (n = 4,700); AID 1259376;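 active means inhibition above a cutoff derived from the DMSO control wells, cut at about 30% in these data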
# * marks the source's active call; other numbers are inactive results; · = no result given; ! = a repeat was not active. A selection: hits, their analogues and other compounds. The true share with any hit is near 3.4%.
SMILES,TEAD-YAP inh,GPR151 ag,FBW7 activator,MITF primary,MITF inh conf,AS interf ctr,others
CCOc1cc(/C=C2\SC(=S)N(CCOC)C2=O)ccc1O,4.6,-0.5,0.7,17.1,·,·,
O=C(c1csc(-n2cccc2)n1)N1CCN(c2ccccn2)CC1,1.8,-1.5,-0.4,60.0*,14.1,9.3,
O=C(c1cccnc1)N1CCN(C2CCCC2)CC1,-2.4,0.4,0.1,64.3*,1.0,7.6,
COC(=O)C1=C(C(=O)OC)SC2(S1)C(C(=O)OC)=C(C(=O)OC)SC1=C2c2ccccc2NC1(C)C,5.5,-1.8,0.9,3.6,·,·,
O=Cc1cn(CC(=O)NCc2ccccc2)c2ccccc12,11.5,1.6,-0.2,-5.2,·,·,
CCc1ccccc1NC(=O)C1Sc2nnc(C)n2NC1c1ccc(OC)cc1 (centres undefined),0.0,-0.2,-0.1,2.9,·,·,
CCOC1(OCC)N=C(N)C2(C#N)C(c3cccc(C)c3)C12C#N (centres undefined),17.2,0.3,0.1,56.3*,-1.9,6.1,
CCOC(=O)c1c(C)n(C(=O)c2ccco2)c(=O)n1C(=O)c1ccco1,6.9,1.9,0.9,15.6,·,·,
O=c1c(NCCC2=CCCCC2)c(-c2ccc(Cl)cc2)c1=O,3.2,-1.3,0.0,0.6,·,·,
CCCCNc1nc(-c2cc(OC)ccc2OC)cs1,3.5,-1.0,0.0,59.1*,8.5,10.7,
CCS(=O)(=O)c1ccc2oc(=O)c(/C=C(\O)c3ccc(Br)cc3)nc2c1,3.0,0.5,0.1,6.4,·,·,
CCOC(=O)c1ccc(NC(=S)NC(=O)/C=C/c2ccco2)cc1,-1.3,-0.1,0.1,69.1*,3.7,3.3,
CC1CCCC(N2CCN(Cc3ccccn3)CC2)C1 (centres undefined),-4.8,-0.5,0.1,72.4*,4.7,16.1,
CCc1cc2c(=O)c(-c3ccc4c(c3)OCCCO4)coc2cc1OC(C)C(=O)OC (centres undefined),22.8,3.9,0.2,4.2,·,·,
CCSCCOC(=O)C1=C(C)NC2=C(C(=O)CC(c3ccccc3)C2)C1c1cccc(Br)c1 (centres undefined),-4.8,-0.2,0.0,0.9,·,·,
CCC(=O)c1ccc(OCC(O)CN2CCN(c3ccccc3OC)CC2)cc1 (centres undefined),3.9,2.4,-0.2,-0.8,·,·,
CN(C)c1ccc(NC(=O)CSc2ncccc2C(=O)O)cc1,31.6,0.9,-0.1,64.3*,74.6*,22.4,AS interf DR=>6.48
CC(=O)c1ccc(NC(=O)CSc2cc(C)[nH]c(=O)n2)cc1,4.1,0.5,-0.3,-2.3,·,·,
CCOc1cc(-c2nnc(SCC(=O)NCCc3ccc(OC)c(OC)c3)nc2-c2ccc(OC)c(OCC)c2)ccc1OC,-7.3,-1.7,-0.1,14.2,·,·,
O=C(Cn1cnc2ccccc2c1=O)NCCC(=O)N1CCOCC1,-5.4,0.1,0.0,-19.8,·,·,
CSc1ccc(CN2CCN(C3CCCC3)CC2)cc1,-3.5,-0.3,-0.1,54.3*,-0.8,7.7,
Cc1cccc2cc(-c3nc4ccccc4[nH]3)c(=O)oc12,-42.9,0.2,0.2,12.1,·,·,
Clc1ccccc1CN1CCN(c2ccccn2)CC1,1.1,-1.3,-0.1,47.5,·,·,
CN(CCc1ccccn1)Cc1ccc2c(c1)OCO2,4.4,0.2,0.3,62.7*,8.2,15.3,
O=C(CNCCCN1CCOCC1)Nc1ccc(N2CCCCCC2)cc1,-3.5,-0.9,-0.1,75.2*,5.3,25.0,
SMILES,TEAD-YAP inh,GPR151 ag,FBW7 activator,MITF primary,MITF inh conf,AS interf ctr,others
CCOc1ccc(S(=O)(=O)N(CC(=O)NCCOC)c2ccc(C)cc2)cc1,-1.6,1.2,0.0,9.3,·,·,
CC(C)(C)C1CCc2c(sc(NC(=O)c3cccs3)c2C(=O)NCCO)C1 (centres undefined),1.1,-0.9,0.0,1.9,·,·,
O=C(CCC(=O)Nc1ccc(F)cc1)N/N=C/c1ccc(Cl)cc1,0.4,-0.2,-0.1,-12.0,·,·,
COC(=O)Cc1[nH]nc2c1C1(C(=O)Nc3ccccc31)C(C#N)=C(N)O2 (centres undefined),-6.3,-0.1,-0.1,66.3*,10.8,-1.9,
CC1CCCN(C(=O)CSc2nnc3ncccn23)C1 (centres undefined),-5.1,0.4,-0.2,-9.8,·,·,
CCOC(=O)c1c(NC(=O)CSc2nnc(CNC(=O)Cc3ccc(OC)cc3)n2C)sc2c1CCCCC2,6.2,0.0,-0.1,5.8,·,·,
O=C(CCc1ccccc1)NNC(=O)COc1ccc(-c2ccccc2)cc1,4.4,-0.8,-0.2,-9.3,·,·,
O=P(O)(O)O[C@@H]1[C@H](O)[C@H](O)[C@@H](OP(=O)(O)O)[C@H](OP(=O)(O)O)[C@H]1O,·,3.2,·,54.2*!,4.3,2.0,
C[C@@H](O)[C@@H]1NC(=O)[C@H]2CN(C(=O)NCc3ccccc3)CCN2C1=O,-3.0,-1.0,-0.3,75.3*,72.1*,-14.9,AS interf DR=>6.48
Cc1ccc(Cl)cc1NC(=O)CC(NCc1ccccn1)C(=O)O (centres undefined),-2.3,-0.5,-0.3,101.4*,87.2*,100.3*,
Fc1cccc(F)c1CN1CCOCC1,-0.9,-0.3,0.0,7.4,·,·,
COc1cc(Nc2nc(Nc3ccccc3)nc3c2ncn3-c2ccsc2)cc(OC)c1OC,23.2,0.1,-0.2,1.5,·,·,
COc1cc(CN2CCN(C(=O)c3ccc(F)cc3)CC2)cc(OC)c1O,-0.2,-0.1,-0.1,53.4*,-4.6,1.8,
CCOc1ccc(-c2cc(=O)c3ccccc3o2)cc1,-29.7,-1.5,0.4,0.6,·,·,
CNCCCOc1ccc(C)cc1OC,-4.3,2.1,0.1,51.8*,-1.9,2.0,
COc1ccc(NC(=O)Nc2nc(-c3ccc(Br)s3)cs2)cc1,2.2,-0.9,0.0,14.4,·,·,
COc1ccc(CN2CCN(C(=O)c3cccnc3)CC2)cc1Br,9.2,-0.3,-0.1,59.5*,-6.2,-8.7,
O=C(c1ccncc1)N1CCN(Cc2c[nH]c3ccccc23)CC1,-1.7,-1.7,-0.1,56.3*,-14.0,1.8,
Cc1csc(NNS(=O)(=O)c2ccc3c(c2)OCCO3)n1,8.3,-0.4,0.1,-0.6,·,·,
O=C(OCCN1CCOCC1)c1ccc(O)c(O)c1,4.3,1.2,-0.1,17.2,·,·,
COc1cccc(N2CCN(c3ncnc4c3cnn4-c3ccccc3)CC2)c1,-0.8,2.1,-0.3,1.6,·,·,
CC1(C)Cc2ccccc2-c2nnc(C(F)(F)C(F)F)n21,-2.0,-0.3,0.3,5.6,·,·,
COc1cc(OC)c(OC)cc1CN1CCN(Cc2ccc(OC)c(OC)c2OC)CC1,-1.3,0.2,-0.1,58.8*,1.9,-1.8,
